Results on twelve compounds are retold here after PubChem BioAssay (Tox21).

Assay [1] is described as follows: qHTS assay to identify small molecule antagonists of the retinoid acid receptor (RAR) signaling pathway - cell viability counter screen (AID 1159551). Note: nearly all actives have a fitted effect of over 35% in size. In outline: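 C3RL4 RARE-luciferase cells, 1,000/well, incubated overnight, then dosed with compound plus 1 uM retinol (final). After 6 hr at 37 C, viability read by CellTiter-Glo ATP luminescence following 30 min at room temperature.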
In general terms: Quantitative high-throughput screening tests each substance at several concentrations.

Assay [2] is described as follows: qHTS assay to identify small molecule antagonists of the retinoic acid receptor (RAR) signaling pathway (AID 1159552; note: nearly all actives have a fitted effect of over 50% in size; note: potency is the fitted concentration of half-maximal effect). In outline: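 Overnight-plated C3RL4 reporter cells get compound, then retinol to 1 uM final; plates sit 6 hr at 37 C, 5% CO2. A luciferase reagent is added and light output recorded after 30 min at room temperature.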
Assay [3] in a line: qHTS assay to identify small molecule agonists of the retinoic acid receptor (RAR) signaling pathway (AID 1159553). Note: potency is the fitted concentration of half-maximal effect. In outline:
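C3RL4 RARE-luciferase cells were seeded at 1,000/well and grown overnight at 37 C, then exposed to compounds for 6 hr at 37 C, 5% CO2. Luciferase reagent was added and luminescence was read after 30 min at room temperature.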

The nature of assay [4]: qHTS assay to identify small molecule antagonists of the estrogen related receptor (ERR) signaling pathway from Tox21 library - cell viability counter screen (AID 1224834). Note: nearly all actives have a fitted effect of over 30% in size. Note: potency is the fitted concentration of half-maximal effect. In outline: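 ERR reporter cells, 2,000 per well, rested 6 h, then exposed to compound in DMSO for 17.5 hours at 37 C. Viability read as fluorescence after 30 min with CellTiter-Fluor.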
Assay [5] is described as follows: qHTS assay to identify small molecule antagonists of the estrogen related receptor (ERR) signaling pathway - cell viability counter screen (AID 1224818). Note: series mostly up to about 46 µM. The procedure, abridged: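 ERR cells, 2,000 per well, compound added after 6 h and incubated 17.5 h at 37 C. Viability read by CellTiter-Fluor fluorescence after a further 30 min at 37 C.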
Assay [6] in a line: qHTS assay to identify small molecule antagonists of the estrogen related receptor signaling pathway with the pleiotropic PPARgamma coactivator (PGC) cell viability counter screen (AID 1224822; note: series mostly up to about 46 µM). In outline:
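PGC/ERR cells rested 6 h, then compound-treated 17.5 h at 37 C. CellTiter-Fluor added for 30 min at 37 C, viability measured by fluorescence intensity.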

“And” between values parts separate entries of the source, which are not always exact repeats. Equal values may be shown once. Results filed as inconclusive are left out. Where a structure was tested more than once in an assay, its records may differ in their call. The source made the active and inactive calls. Calls come from the whole dose curve; as a rule, active = well fitted curve in the direction sought with a large enough effect in the repeat runs; inconclusive = weak or mixed curves; inactive = no such curve, though single readings can be large; an effect the other way counts as inactive or inconclusive.

As to `O=C(O)c1cc(Cl)cc(Cl)c1`, the Potency entry in assay [1], in assay [2], in assay [3] and in assay [4] was “inactive” each time.
For `NCCCCCC(=O)O`, the Potency entry in assay [1], in assay [2], in assay [3], in assay [5], in assay [6] and in assay [4] was “inactive” in each case.
In the case of `CC(C)CCOC(=O)c1ccc(N(C)C)cc1`, the Potency result in assay [1], in assay [2] and in assay [4] was “inactive” in each case. Further, the Potency in assay [3] was 2.11 µM (active).
On to `OCCOCCN1CCN(C(c2ccccc2)c2ccc(Cl)cc2)CC1` (stereo not given), for which the Potency entry in assay [1] and in assay [3] was “inactive” throughout. For the same compound, the Potency in assay [2] was 60.3 µM (active) and inactive; in assay [4] it was 30.2 µM (active).
Turning to `C/C=C/c1ccc(OCC)c(O)c1`, the Potency entry in assay [1], in assay [2] and in assay [4] was “inactive” each time. The Potency in assay [3] is 54.5 µM (active).
Regarding `c1cc(C(c2ccc(OCC3CO3)cc2)C(c2ccc(OCC3CO3)cc2)c2ccc(OCC3CO3)cc2)ccc1OCC1CO1` (stereo not given), the Potency entry in assay [1], in assay [2] and in assay [4] was “inactive” each time. In assay [3], the Potency was 8.96 µM (active) and 27.3 µM (active).
On to `Cc1ccnc2c1NC(=O)c1cccnc1N2C1CC1`, for which the Potency result in assay [1], in assay [2], in assay [3] and in assay [4] was “inactive” each time.
Regarding `CCC[C@H](N[C@@H](C)C(=O)N1[C@H](C(=O)O)C[C@@H]2CCCC[C@@H]21)C(=O)OCC`, the Potency result in assay [1], in assay [2], in assay [3] and in assay [4] was “inactive” throughout.
As for `COC(c1ccccc1)(c1ccccc1)[C@H](Oc1nc(C)cc(C)n1)C(=O)O`, the Potency entry in assay [1], in assay [2], in assay [3] and in assay [4] was “inactive” in each case.
On to `CCC(C)(Oc1ccc(C2(c3ccc(OC(C)(CC)C(=O)O)cc3)CCCCC2)cc1)C(=O)O` (stereo not given), for which the Potency entry in assay [1], in assay [2], in assay [3] and in assay [4] was “inactive” each time.
With `CC(=O)CC(=O)Nc1ccc2[nH]c(=O)[nH]c2c1`, the Potency result in assay [1], in assay [2], in assay [3] and in assay [4] was “inactive” each time.
Turning to `CCN(CC)C(=O)Nc1ccc(OCC(O)CNC(C)(C)C)c(C(C)=O)c1` (stereo not given), the Potency entry in assay [1], in assay [2], in assay [3] and in assay [4] was “inactive” in each case.
